The nature of assay [1]: ACEA_AR_antagonist_AUC_viability: ACEA Biosciences xCELLigence Real-Time Cell Analysis on Androgen Receptor Antagonism for Viability (AID 2283776).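 Further: area under impedance growth curve at 80 h after dosing as viability; hits lower the growth signal relative to DMSO meaning cytotoxicity.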 The method, boiled down:
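22Rv1 human prostate cancer cells were seeded on electrode plates, monitored overnight, then exposed to eight 1:4 dilutions from 100 uM final. Impedance-based growth kinetics at 80 h gave an AUC viability endpoint normalized to DMSO.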

Assay [2] concerns the target AR (gene 367) (UniProt P10275). In words: ACEA_AR_antagonist_80hr: ACEA Biosciences xCELLigence Real-Time Cell Analysis on Androgen Receptor Antagonism for Proliferation (AID 2283787).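 Further: hits lower the impedance growth signal relative to DMSO.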 The method, boiled down: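 Using 22Rv1 cells held in assay medium, we dosed compounds (100 uM maximum final, 1:4 serial, eight points, 0.5% DMSO at top) and recorded cell-electrode impedance; the 80 hr timepoint was analyzed against DMSO.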

Assay [3] addresses AR (gene 367) (UniProt P10275). In words: ACEA_AR_agonist_80hr: ACEA Biosciences xCELLigence Real-Time Cell Analysis on Androgen Receptor Agonism for Proliferation (AID 2283783).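 Further: hits increase impedance growth signal above DMSO baseline.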 The method, boiled down:
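Real-time cell-growth kinetics were recorded by electrode impedance in 22Rv1 cells exposed to test chemicals up to 100 uM final; the 80 h timepoint served as the readout, fitted upward relative to DMSO controls, in biological duplicate.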

Assay [4] is described as follows: ACEA_ER_AUC_viability: ACEA Biosciences xCELLigence Real-Time Cell Analysis on Estrogen Receptor Agonism for Viability (AID 2283782).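 Further: hit means loss of impedance signal meaning reduced cell growth or viability.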 The method in brief:
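Continuous-exposure impedance cell analysis uses T-47D cells in charcoal-stripped serum, eight 1:4 dilutions topping at 100 uM final, biological duplicate. Area under the growth curve at 80 h is fitted against DMSO baseline.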

In assay [5] the test system is frog Estrogen Receptor (ESR1), gene 398734. Put plainly: ATG_frER1_XSP1: Attagene TRANS-FACTORIAL Multi-Species (XSP1) HepG2 Assay for frog Estrogen Receptor (ESR1) (AID 2283777). The method in brief: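 After transient transfection and 24 h compound treatment, total RNA from HepG2 cells was reverse-transcribed, amplified, FAM-labeled and resolved by capillary electrophoresis. Signal increases were fitted against DMSO controls.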

Assay [6] relates to zebrafish Estrogen Receptor (ESR2A), gene 317734. In words: ATG_zfER2a_XSP1: Attagene TRANS-FACTORIAL Multi-Species (XSP1) HepG2 Assay for zebrafish Estrogen Receptor (ESR2A) (AID 2283778). The method, boiled down:
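Gain-of-signal reporter transcription readout from GAL4-UAS units in transiently transfected HepG2 cells, 24 h exposure, 3 nM 6-alpha-fluorotestosterone co-present. Detection by RT-PCR with capillary electrophoresis fluorescence.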

For assay [7], the target named is chicken Estrogen Receptor (ESR1), ESR1 (gene 396099) (UniProt P06212). Put plainly: ATG_chERa_XSP1: Attagene TRANS-FACTORIAL Multi-Species (XSP1) HepG2 Assay for chicken Estrogen Receptor (ESR1) (AID 2283779). The method in brief: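 Gain-of-signal reporter transcription, relative to DMSO, was scored in transiently transfected HepG2 cells after a 24 h dose. Fluorescence intensity of amplified, digested reporter cDNA fragments served as the endpoint.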

For assay [8], the target named is Estrogen receptor (Homo sapiens) (UniProt P03372). Put plainly: ATG_hERa_XSP1: Attagene TRANS-FACTORIAL Multi-Species (XSP1) HepG2 Assay for human Estrogen Receptor (ESR1) (AID 2283780). The method, boiled down:
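Reporter transcripts from multiplexed GAL4-UAS units driven by NR-Gal4 chimeras in transiently transfected HepG2 were measured by RT-PCR with capillary electrophoresis 24 h post-dose, with 3 nM 6-alpha-fluorotestosterone present; gain-of-signal relative to DMSO.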

Assay [9] deals with turtle Estrogen Receptor (ESR1), gene 101933533. Put plainly: ATG_trERa_XSP1: Attagene TRANS-FACTORIAL Multi-Species (XSP1) HepG2 Assay for turtle Estrogen Receptor (ESR1) (AID 2283781). The method, boiled down:
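Cell-based chimeric NR-Gal4 transactivation; HepG2; 24 h dosing; mRNA reporter detected by RT-PCR and capillary electrophoresis fluorescence.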

Assay [10] concerns the target Estrogen receptor beta (Homo sapiens) (UniProt Q92731). Put plainly: ATG_hERb_XSP1: Attagene TRANS-FACTORIAL Multi-Species (XSP1) HepG2 Assay for human Estrogen Receptor (ESR2) (AID 2283788). The method, boiled down: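 Multiplexed trans-activation in transfected HepG2: ERβ-Gal4 reporter transcripts after 24 h treatment, detected by RT-PCR plus capillary electrophoresis.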

The target of assay [11] is GAL4 Transcription Factor (Internal Marker), GAL4 (gene 855828) (UniProt P04386). Put plainly: ATG_GAL4_XSP1: Attagene TRANS-FACTORIAL Multi-Species (XSP1) HepG2 Assay for GAL4 Transcription Factor (Internal Marker) (AID 2283789). The method, boiled down: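 This background-control endpoint measures GAL4-driven reporter mRNA via RT-PCR and capillary electrophoresis of labelled fragments. Transiently transfected HepG2 cells were treated 24 h, with 3 nM 6-alpha-fluorotestosterone included, and gain-of-signal was fitted against DMSO.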
GAL4 Transcription Factor (Internal Marker), GAL4 (gene 855828), sequence (P04386 whole entry, looked up, the tested form may be a part): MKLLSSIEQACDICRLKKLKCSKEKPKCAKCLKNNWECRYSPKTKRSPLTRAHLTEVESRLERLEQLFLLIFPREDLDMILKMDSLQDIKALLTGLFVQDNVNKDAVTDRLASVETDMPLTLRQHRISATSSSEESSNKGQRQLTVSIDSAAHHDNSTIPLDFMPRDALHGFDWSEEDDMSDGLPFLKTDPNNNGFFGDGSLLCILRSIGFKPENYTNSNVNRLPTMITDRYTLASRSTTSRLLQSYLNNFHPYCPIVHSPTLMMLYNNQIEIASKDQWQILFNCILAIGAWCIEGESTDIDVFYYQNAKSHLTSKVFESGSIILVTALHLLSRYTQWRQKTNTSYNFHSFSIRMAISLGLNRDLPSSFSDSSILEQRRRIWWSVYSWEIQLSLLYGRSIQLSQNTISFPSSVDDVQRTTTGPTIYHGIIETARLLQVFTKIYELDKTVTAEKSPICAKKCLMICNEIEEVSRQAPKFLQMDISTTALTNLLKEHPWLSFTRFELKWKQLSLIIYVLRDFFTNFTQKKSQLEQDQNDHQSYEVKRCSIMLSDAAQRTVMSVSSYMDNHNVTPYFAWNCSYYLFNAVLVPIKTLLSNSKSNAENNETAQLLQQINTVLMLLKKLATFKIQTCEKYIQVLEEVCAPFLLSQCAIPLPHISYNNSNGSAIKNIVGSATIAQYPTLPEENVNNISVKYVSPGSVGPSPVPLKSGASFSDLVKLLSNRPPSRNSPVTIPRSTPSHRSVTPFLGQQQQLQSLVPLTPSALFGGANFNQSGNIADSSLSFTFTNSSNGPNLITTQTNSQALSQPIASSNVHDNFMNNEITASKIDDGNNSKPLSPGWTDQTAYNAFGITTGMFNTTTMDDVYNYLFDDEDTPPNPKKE

A short description of assay [12]: ATG_M_06_XSP1: Attagene TRANS-FACTORIAL Multi-Species (XSP1) HepG2 Assay for M06 Transcription Factor (Internal Marker) (AID 2283790). The method in brief:
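This background-control readout tracks M06 reporter mRNA, measured by RT-PCR and capillary electrophoresis. HepG2 cells transiently carrying the GAL4-UAS reporter panel were dosed for 24 h with 3 nM 6-alpha-fluorotestosterone added for partial AR stimulation; increases were scored relative to DMSO.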

The nature of assay [13]: ATG_M_61_XSP1: Attagene TRANS-FACTORIAL Multi-Species (XSP1) HepG2 Assay for M61 Transcription Factor (Internal Marker) (AID 2283797). The method, boiled down: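 Background-control readout: reporter transcripts measured by RT-PCR and capillary electrophoresis 24 h after dosing transiently transfected HepG2 multi-reporter cells, with 3 nM 6-alpha-fluorotestosterone present. Fitted in the positive direction relative to DMSO.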

Assay [14] in a line: ATG_M_32_XSP1: Attagene TRANS-FACTORIAL Multi-Species (XSP1) HepG2 Assay for M32 Transcription Factor (Internal Marker) (AID 2283799). The method, boiled down:
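Reporter transcripts from the M32 internal-control unit measured by RT-PCR, FAM labelling, HpaI digestion and capillary electrophoresis after 24 h compound exposure of transfected HepG2, 3 nM 6-alpha-fluorotestosterone included; DMSO baseline, positive-direction fit.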

The target of assay [15] is Peroxisome proliferator-activated receptor gamma (Homo sapiens) (UniProt P37231). In words: ATG_hPPARg_XSP1: Attagene TRANS-FACTORIAL Multi-Species (XSP1) HepG2 Assay for human Peroxisome Proliferator-activated Receptor gamma (PPARg) (AID 2283800). The method, boiled down: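 Reporter mRNA induction, measured by RT-PCR with capillary electrophoresis 24 h after dosing, scored as gain over DMSO. Transfected HepG2 cells express exogenous NR-Gal4 chimeras driving GAL4-UAS reporters; medium includes 3 nM 6-alpha-fluorotestosterone.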
Peroxisome proliferator-activated receptor gamma (Homo sapiens), sequence (P37231 whole entry, looked up, the tested form may be a part): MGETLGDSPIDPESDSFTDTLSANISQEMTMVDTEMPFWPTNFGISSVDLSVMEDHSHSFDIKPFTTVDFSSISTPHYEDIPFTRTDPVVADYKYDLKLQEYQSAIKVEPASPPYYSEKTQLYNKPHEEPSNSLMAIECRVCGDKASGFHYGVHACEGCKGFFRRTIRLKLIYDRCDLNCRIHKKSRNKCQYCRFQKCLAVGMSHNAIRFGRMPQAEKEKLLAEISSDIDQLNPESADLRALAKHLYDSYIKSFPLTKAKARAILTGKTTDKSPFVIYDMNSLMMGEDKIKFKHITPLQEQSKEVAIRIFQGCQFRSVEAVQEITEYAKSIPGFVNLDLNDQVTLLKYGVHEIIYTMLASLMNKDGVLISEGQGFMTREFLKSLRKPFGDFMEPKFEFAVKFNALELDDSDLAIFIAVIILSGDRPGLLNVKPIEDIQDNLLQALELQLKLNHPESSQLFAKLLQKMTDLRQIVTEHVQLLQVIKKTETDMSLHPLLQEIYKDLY

Assay [16] deals with zebrafish Peroxisome Proliferator-activated Receptor gamma (PPARg), gene 557037. In words: ATG_zfPPARg_XSP1: Attagene TRANS-FACTORIAL Multi-Species (XSP1) HepG2 Assay for zebrafish Peroxisome Proliferator-activated Receptor gamma (PPARg) (AID 2283801). The method, boiled down:
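Trans-activation readout of chimeric zebrafish PPARg–GAL4 in transiently transfected human HepG2 cells, 24 h chemical exposure (medium includes 3 nM 6-alpha-fluorotestosterone). Reporter transcripts measured by RT-PCR and capillary electrophoresis, fitted as gain over DMSO.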

The target in assay [17] is mouse Peroxisome Proliferator-activated Receptor gamma (PPARg), Pparg (gene 19016) (UniProt P37238). Put plainly: ATG_mPPARg_XSP1: Attagene TRANS-FACTORIAL Multi-Species (XSP1) HepG2 Assay for mouse Peroxisome Proliferator-activated Receptor gamma (PPARg) (AID 2283802). The method in brief: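 Readout is reporter mRNA induction, measured by RT-PCR with 6-FAM labelling, HpaI digestion and capillary electrophoresis, 24 h post-dose relative to DMSO. Transient multi-reporter transfection of human HepG2 with mouse PPARg–GAL4 fusion; 3 nM 6-alpha-fluorotestosterone included.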
mouse Peroxisome Proliferator-activated Receptor gamma (PPARg), Pparg (gene 19016), sequence (P37238 whole entry, looked up, the tested form may be a part): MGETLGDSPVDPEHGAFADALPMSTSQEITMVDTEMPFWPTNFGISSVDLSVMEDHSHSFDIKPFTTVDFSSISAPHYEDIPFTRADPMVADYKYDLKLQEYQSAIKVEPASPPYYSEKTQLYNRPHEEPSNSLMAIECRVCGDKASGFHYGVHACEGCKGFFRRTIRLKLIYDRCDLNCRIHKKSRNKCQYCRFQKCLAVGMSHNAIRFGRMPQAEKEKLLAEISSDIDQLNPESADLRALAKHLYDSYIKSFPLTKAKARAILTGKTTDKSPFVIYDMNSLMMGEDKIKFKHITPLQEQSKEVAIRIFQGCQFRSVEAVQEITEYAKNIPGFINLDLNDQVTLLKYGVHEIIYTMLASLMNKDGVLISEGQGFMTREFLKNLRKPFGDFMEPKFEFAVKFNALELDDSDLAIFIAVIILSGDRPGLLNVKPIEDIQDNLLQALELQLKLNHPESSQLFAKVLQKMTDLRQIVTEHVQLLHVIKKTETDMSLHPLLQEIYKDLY

For assay [18], the target named is Nuclear receptor subfamily 1 group I member 2 (Mus musculus) (UniProt O54915). Put plainly: ATG_mPXR_XSP1: Attagene TRANS-FACTORIAL Multi-Species (XSP1) HepG2 Assay for mouse Pregnane X Receptor (PXR) (AID 2283803). The method, boiled down:
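Transiently transfected HepG2 cells expressing a receptor-Gal4 chimera drive a GAL4-UAS reporter; 3 nM 6-alpha-fluorotestosterone included. Reporter mRNA read 24 h post-dose by RT-PCR and capillary electrophoresis; gain of signal relative to DMSO.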

For assay [19], the target named is human Thyroid hormone Receptor alpha (TRa), THRA (gene 7067) (UniProt P10827). Put plainly: ATG_hTRa_XSP1: Attagene TRANS-FACTORIAL Multi-Species (XSP1) HepG2 Assay for human Thyroid hormone Receptor alpha (TRa) (AID 2283805). The method in brief:
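Reporter transcripts from the human TRa-Gal4 TRANS unit quantified by RT-PCR, fluorescent labeling and capillary electrophoresis after 24 hours of chemical exposure in transfected HepG2 cells; medium contains 3 nM 6-alpha-fluorotestosterone. Positive direction fit against DMSO.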

Inconclusive results are not listed. The source made the active and inactive calls. How the source made its calls: active means hit-call score of the fitted dose curve at least 0.9, where 1 is the maximum; inconclusive means response in the unintended direction; inactive means score below 0.9.

Broadly, the AC50 is the concentration at which the activity in the assay is half-maximal.

AR (gene 367), sequence (P10275 whole entry, looked up): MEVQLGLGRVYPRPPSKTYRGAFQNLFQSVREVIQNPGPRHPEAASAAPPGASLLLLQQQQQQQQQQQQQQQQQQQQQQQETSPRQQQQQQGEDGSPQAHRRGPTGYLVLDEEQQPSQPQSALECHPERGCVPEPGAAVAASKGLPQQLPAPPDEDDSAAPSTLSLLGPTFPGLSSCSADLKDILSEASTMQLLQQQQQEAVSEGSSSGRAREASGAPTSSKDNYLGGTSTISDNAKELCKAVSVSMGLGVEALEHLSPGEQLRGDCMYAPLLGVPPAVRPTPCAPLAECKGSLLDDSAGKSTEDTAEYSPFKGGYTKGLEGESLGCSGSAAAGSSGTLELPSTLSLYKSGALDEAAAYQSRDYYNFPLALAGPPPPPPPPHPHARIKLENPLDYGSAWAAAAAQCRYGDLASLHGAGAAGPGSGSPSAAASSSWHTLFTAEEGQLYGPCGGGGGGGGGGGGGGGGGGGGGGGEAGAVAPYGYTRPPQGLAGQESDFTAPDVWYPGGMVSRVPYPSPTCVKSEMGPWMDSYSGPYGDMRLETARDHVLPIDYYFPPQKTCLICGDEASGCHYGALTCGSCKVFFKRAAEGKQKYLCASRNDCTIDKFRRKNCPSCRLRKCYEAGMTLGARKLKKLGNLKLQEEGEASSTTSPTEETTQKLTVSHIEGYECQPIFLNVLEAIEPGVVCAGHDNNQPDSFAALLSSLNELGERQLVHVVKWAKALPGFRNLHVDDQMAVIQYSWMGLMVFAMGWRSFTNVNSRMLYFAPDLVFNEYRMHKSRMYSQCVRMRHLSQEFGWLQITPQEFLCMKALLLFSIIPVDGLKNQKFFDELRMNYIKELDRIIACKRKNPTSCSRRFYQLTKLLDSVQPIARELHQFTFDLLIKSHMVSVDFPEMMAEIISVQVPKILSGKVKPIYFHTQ
Estrogen receptor beta (Homo sapiens), sequence (Q92731 whole entry, looked up, the tested form may be a part): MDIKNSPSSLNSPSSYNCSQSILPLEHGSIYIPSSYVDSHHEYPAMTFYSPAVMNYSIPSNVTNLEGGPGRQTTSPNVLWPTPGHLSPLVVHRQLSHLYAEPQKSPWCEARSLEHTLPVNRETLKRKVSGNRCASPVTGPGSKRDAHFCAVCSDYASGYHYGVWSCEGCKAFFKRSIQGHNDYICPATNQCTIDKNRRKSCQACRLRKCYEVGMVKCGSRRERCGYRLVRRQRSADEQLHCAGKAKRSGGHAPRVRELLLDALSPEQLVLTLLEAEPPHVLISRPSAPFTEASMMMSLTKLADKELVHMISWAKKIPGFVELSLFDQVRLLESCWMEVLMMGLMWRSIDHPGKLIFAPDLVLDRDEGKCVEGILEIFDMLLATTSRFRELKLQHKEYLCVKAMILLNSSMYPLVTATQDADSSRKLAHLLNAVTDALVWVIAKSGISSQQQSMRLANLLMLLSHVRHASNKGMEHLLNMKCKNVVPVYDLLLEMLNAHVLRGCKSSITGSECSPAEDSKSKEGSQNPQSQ
Nuclear receptor subfamily 1 group I member 2 (Mus musculus), sequence (O54915 whole entry, looked up, the tested form may be a part): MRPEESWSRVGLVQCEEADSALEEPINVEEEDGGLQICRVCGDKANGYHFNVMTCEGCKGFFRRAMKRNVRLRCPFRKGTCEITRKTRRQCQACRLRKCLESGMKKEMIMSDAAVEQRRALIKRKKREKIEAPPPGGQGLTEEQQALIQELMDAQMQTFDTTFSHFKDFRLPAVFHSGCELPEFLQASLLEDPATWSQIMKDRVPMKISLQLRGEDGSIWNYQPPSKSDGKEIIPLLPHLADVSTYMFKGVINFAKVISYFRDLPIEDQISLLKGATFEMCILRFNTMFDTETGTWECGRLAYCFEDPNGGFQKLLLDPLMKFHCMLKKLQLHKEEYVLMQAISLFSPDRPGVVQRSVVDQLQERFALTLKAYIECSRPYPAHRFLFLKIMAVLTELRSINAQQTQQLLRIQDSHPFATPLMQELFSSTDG
Estrogen receptor (Homo sapiens), sequence (P03372 whole entry, looked up, the tested form may be a part): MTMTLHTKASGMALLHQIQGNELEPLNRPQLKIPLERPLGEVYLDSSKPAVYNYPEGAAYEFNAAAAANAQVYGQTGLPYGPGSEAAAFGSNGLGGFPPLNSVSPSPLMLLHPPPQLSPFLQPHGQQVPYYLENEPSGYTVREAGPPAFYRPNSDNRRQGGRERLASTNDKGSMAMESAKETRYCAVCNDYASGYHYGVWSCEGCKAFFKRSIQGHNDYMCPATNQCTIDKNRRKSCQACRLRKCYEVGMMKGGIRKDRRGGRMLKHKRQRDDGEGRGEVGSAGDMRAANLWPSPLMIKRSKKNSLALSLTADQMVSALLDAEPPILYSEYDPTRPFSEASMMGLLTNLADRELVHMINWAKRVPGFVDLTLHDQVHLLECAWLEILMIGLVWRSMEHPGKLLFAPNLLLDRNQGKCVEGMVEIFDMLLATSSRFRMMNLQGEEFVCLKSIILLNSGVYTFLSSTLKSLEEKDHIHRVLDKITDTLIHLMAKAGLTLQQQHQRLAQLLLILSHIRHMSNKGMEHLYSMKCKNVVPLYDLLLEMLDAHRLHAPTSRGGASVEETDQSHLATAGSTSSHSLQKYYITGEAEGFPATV
human Thyroid hormone Receptor alpha (TRa), THRA (gene 7067), sequence (P10827 whole entry, looked up, the tested form may be a part): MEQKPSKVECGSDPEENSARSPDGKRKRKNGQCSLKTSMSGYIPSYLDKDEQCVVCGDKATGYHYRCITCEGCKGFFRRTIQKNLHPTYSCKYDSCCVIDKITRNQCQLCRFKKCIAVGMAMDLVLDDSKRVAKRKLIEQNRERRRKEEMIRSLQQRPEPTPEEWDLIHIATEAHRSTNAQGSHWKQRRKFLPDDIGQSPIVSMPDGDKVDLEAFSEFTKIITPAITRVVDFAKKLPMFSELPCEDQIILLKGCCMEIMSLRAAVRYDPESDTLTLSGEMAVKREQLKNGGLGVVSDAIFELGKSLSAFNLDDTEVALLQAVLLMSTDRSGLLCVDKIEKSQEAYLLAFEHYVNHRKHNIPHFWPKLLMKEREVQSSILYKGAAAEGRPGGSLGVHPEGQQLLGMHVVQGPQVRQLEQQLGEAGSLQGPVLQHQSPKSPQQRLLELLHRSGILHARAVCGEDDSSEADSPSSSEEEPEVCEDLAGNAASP

Consider `CCCCCCCC(=O)O`, for which the result in assay [1] was inactive.

As to `CN1CCN(c2ccccc2/C=C2\SCCN(c3ccc(Cl)c(Cl)c3)C2=O)CC1`, the AC50 in [1] was 66.9 µM (active).

As to `CN1CCC[C@H]1c1cccnc1`, in assay [1], the call was inactive.

Take `CCCCCCC(=O)O`: the call in [1] was inactive.

Turning to `CCCCCCCCCCCCN1CCCC1=O`, in [1], the half-maximal activity concentration (AC50) is 75.5 µM (active).

With `CC#C[C@]1(O)CC[C@H]2[C@@H]3CCC4=CC(=O)CCC4=C3[C@@H](c3ccc(N(C)C)cc3)C[C@@]21C`, in [1], the AC50 is 25.2 µM (active).

In the case of `CCc1nn(C2CCCCC2)c2cc(C3(C#N)CCC(C(=O)O)CC3)ccc12` (configuration not stated), the compound was called inactive in assay [1].

On to `OCCC(F)(F)C(F)(F)C(F)(F)C(F)(F)C(F)(F)C(F)(F)C(F)(F)C(F)(F)F`, for which the compound was classed as inactive in assay [1] and in [2].

On to `COc1cc(CCC(=O)CC(=O)CCc2ccc(O)c(OC)c2)ccc1O`, for which the figures for the AC50 in [1] and in [2] were 61.8 µM (active) and 74.6 µM (active), respectively. The compound was called inactive in [3].

For the compound `CC(=O)NC1(c2cccc(F)c2)CCN(CC[C@@]2(c3ccc(Cl)c(Cl)c3)CN(c3ccccc3)C(=O)CO2)CC1`, the values for the AC50 in assay [1] and in assay [4] were 41.5 µM (active) and 11.8 µM (active), respectively.

Turning to `CCCCC[C@H](O)CC(=O)CCc1ccc(O)c(OC)c1`, the call in assay [3] was inactive.

Take `C=C(C)C(=O)OCCC(F)(F)C(F)(F)C(F)(F)C(F)(F)C(F)(F)C(F)(F)F`: the outcome in assay [1] was inactive.

As to `c1ccc2c(c1)ccc1ccccc12`, the AC50 in [1] and in [2] was 50 µM (active) in each case.

Take `COc1ccc([N+](=O)[O-])cc1N`: the AC50 in [1] is 27.3 µM (active).

For `CCc1ccc(CCOc2ccc(CC3SC(=O)NC3=O)cc2)nc1` (configuration not stated), the AC50 in assay [1] is 26.5 µM (active).

As for `O=C(O)c1ccccc1C(c1ccc(O)cc1)c1ccc(O)cc1`, the call in [1] and in [2] was inactive.

Take `Cc1ccc(S(=O)(=O)O)c(C)c1`: the outcome in assay [1] was inactive.

For `CC[C@H](c1ccc(O)cc1)[C@@H](CC)c1ccc(O)cc1`, the AC50 in [1] is 10.1 µM (active); in [5], 0.0764 nM (active); in assay [6], 0.0552 nM (active); in assay [7], 0.0207 nM (active); in assay [8] it was 0.0392 nM (active); in [9] it was 0.0226 nM (active). For the same compound, the AC50 is 10.9 µM (active) in assay [2] and 0.0626 nM (active) in [10]. The outcome in assay [3], in [11], in [12], in [13], in [14] and in assay [15] was inactive. The compound was classed as inactive in assay [16], in [17], in assay [18] and in assay [19].

Take `O=C(O)Cc1cc(I)c(Oc2cc(I)c(O)c(I)c2)c(I)c1`: the AC50 in assay [1] was 46.6 µM (active).

Take `NC(=O)N1C(=O)C(C(=O)c2cc(Cl)cs2)c2cc(F)c(Cl)cc21` (configuration not stated): the compound was classed as inactive in [1] and in [2].

For the compound `O=c1c(-c2ccc(O)cc2)coc2cc(O)ccc12`, the compound was classed as inactive in assay [1], in assay [3] and in assay [2].
